TDP1 cell noCPT: qHTS for Inhibitors of human tyrosyl-DNA phosphodiesterase 1 (TDP1): qHTS in cells in absence of CPT; DT40 Tdp1-/- hTDP1 cells, no CPT, ATP luminescence, 48 h; Potency, µM (titrated, usually from 46.2 µM), actives largely listed as inhibitors; actives 15% (n = 420,000); AID 686978, 2013; note: nearly all actives have a fitted effect of over 55% in size
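Readout: luminescence from CellTiter-Glo after 30 min in the dark at RT. Cells: DT40 Tdp1-/- with stable hTDP1, 400/well. Exposure: compounds alone, ≥48 hr, 37 °C.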
HT1080 IDH1KD tx: kills HT-1080 cells with IDH1 knockdown | HT-1080 IDH1 knockdown viability, ATP luminescence, 48 h | Potency, µM (series often up to 46.1 µM), usual class: cytotoxic | actives 2% (n = 360,000) | AID 686971
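Assay cells: HT-1080 with IDH1 knockdown, 750 per well, RPMI/5% FBS. Exposure: 48 h at 37 °C following 2 h pre-incubation. Read: CellTiter-Glo luminescence; fitted concentration-response, curve class assigned.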
DT40 TDP1 CPT: growth inhibition of DT40 Tdp1-/-;hTDP1 cells with camptothecin (screen for TDP1 inhibitors). Potency, µM (top dose mostly 46.2 µM), actives largely listed as inhibitors. chicken DT40 Tdp1-/-;hTDP1 cells + 20 nM CPT, ATP luminescence, 48 h. AID 686979. actives 12% (n = 420,000); note: nearly all actives have a fitted effect of over 55% in size
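Cell growth measured by CellTiter-Glo luminescence after a minimum 48 h, 37 C compound exposure with 20 nM CPT in Tdp1-knockout DT40 cells stably expressing hTDP1, seeded 400/well; qHTS titration format.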
ELG1 DNA repair: inhibitors of ELG1-dependent DNA repair in HEK293T cells | actives 2.3% (n = 330,000) | Potency, µM (doses to about 46.1 µM), usual class: inhibitors | HEK293T ELG1-luciferase reporter, luminescence, 16 h; DNA damage induced by 5-fluorouridine | AID 504467; note: nearly all actives have a fitted effect of over 55% in size
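Quantitative HTS, concentration-response format. 2,000 cells/well co-treated with 5-fluorouridine and compound, 16 hr in 5% CO2 at 37 °C; ONE-Glo luminescence read after 30 min.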
HT1080-NT tox: kills 2HG-producing HT-1080-NT fibrosarcoma cells | Potency, µM (series often up to 46.1 µM), actives largely listed as cytotoxic | HT-1080-NT fibrosarcoma viability, CellTiter-Glo ATP luminescence, 48 h | AID 686970 | actives 1.6% (n = 360,000);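 note: NT is the 2HG producing partner of a matched IDH1 knockdown line; nearly all actives have a fitted effect of over 55% in size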
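A 48-hour cytotoxicity screen used HT-1080-NT cells plated 2 hours before compound delivery. ATP-based CellTiter-Glo luminescence measured viability, normalized to DMSO and no-cell controls.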
IL-1B inflam inh: inflammasome signaling inhibition, IL-1 beta readout. THP-1 LPS/ATP IL-1B secretion, AlphaLISA, 16 h; stronger effect = lower value. activity change, % at 57.5 µM. actives 4.7% (n = 360,000). AID 743279; in the data active = activity change below about -50%; inconclusive = mostly about -30% to -49%
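Secreted IL-1B measured by AlphaLISA bead assay after 16 h compound exposure of THP-1 cells; compounds (final up to 57.5 uM) added 1 h before LPS (250 ng/mL) and ATP (1.25 mM) stimulation; lower signal means less secretion.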
Of the large screens only hits and unclear results are named; the others gave an inactive call. This is a sample that favours compounds with a hit; in the whole collection about 19% have one here. Unless noted, calls come from the whole dose curve; as a rule, active = well fitted curve in the direction sought with a large enough effect; inconclusive = small, poorly fitted or top-dose-only effect, or another doubt; inactive = no such curve, though single readings can be large; an effect the other way counts as inactive or inconclusive.

COc1ccccc1C(=O)Nc1ccc(-c2cc(C(F)(F)F)nn2-c2ccccc2)cc1	TDP1 cell noCPT 5.2µM, DT40 TDP1 CPT 4.1µM (no result: HT1080 IDH1KD tx, ELG1 DNA repair, HT1080-NT tox, IL-1B inflam inh)
O=C(Nc1nc(-c2ccccn2)cs1)c1ccc(Cl)s1	TDP1 cell noCPT 0.92µM, HT1080 IDH1KD tx 4.1µM, DT40 TDP1 CPT 1µM, ELG1 DNA repair inconclusive, HT1080-NT tox inconclusive
CC(C)(C)NC(=S)N/N=C/c1c(Cl)cccc1Cl	TDP1 cell noCPT inconclusive, ELG1 DNA repair inconclusive
O=c1c(OC2OC(CO)C(O)C(O)C2OC2OC(CO)C(O)C(O)C2OC2OC(CO)C(O)C(O)C2O)c(-c2ccc(O)c(O)c2)oc2cc(O)cc(O)c12 (stereo unspecified)	TDP1 cell noCPT 20.6µM, DT40 TDP1 CPT 14.6µM
C=CCn1c(SCc2ccc(C#N)cc2)nnc1-c1ccc(C)cc1	TDP1 cell noCPT 16µM, DT40 TDP1 CPT inconclusive
Cc1nc2cc(C(F)(F)F)ccc2n1CCNc1nc(-c2ccc([N+](=O)[O-])c(Cl)c2)cs1	TDP1 cell noCPT 21µM, HT1080 IDH1KD tx inconclusive, DT40 TDP1 CPT inconclusive, ELG1 DNA repair inconclusive, HT1080-NT tox inconclusive, IL-1B inflam inh inconclusive
N#Cc1ccccc1OCC(=O)N1CCN(c2ccccc2)CC1	none (no result: HT1080 IDH1KD tx, ELG1 DNA repair, HT1080-NT tox, IL-1B inflam inh)
COc1cccc(C(=O)NC(=O)Nc2ccc(-n3nc(C(F)(F)F)cc3C(F)(F)F)cc2)c1	none (no result: HT1080 IDH1KD tx, ELG1 DNA repair, HT1080-NT tox, IL-1B inflam inh)
COc1ccc(CCNC(=O)c2ccc3c(c2)CCN3S(=O)(=O)c2ccc(C)cc2)cc1	TDP1 cell noCPT 10µM, DT40 TDP1 CPT inconclusive (no result: HT1080 IDH1KD tx, ELG1 DNA repair, HT1080-NT tox, IL-1B inflam inh)
Cc1cccn2c(=O)c3cc(C(=O)NCCCN4CCCC4=O)n(C)c3nc12	TDP1 cell noCPT inconclusive, IL-1B inflam inh -77
CCOc1ccc(C2c3c(oc4ccc(C)cc4c3=O)C(=O)N2CCCN2CCOCC2)cc1 (stereo unspecified)	none (no result: HT1080 IDH1KD tx, ELG1 DNA repair, HT1080-NT tox, IL-1B inflam inh)
CC1CCCN(c2ncnc3c2nc2n3CCCCC2)C1 (stereo unspecified)	TDP1 cell noCPT inconclusive (no result: HT1080 IDH1KD tx, ELG1 DNA repair, HT1080-NT tox, IL-1B inflam inh)
Nc1ncc(-c2ccccc2)c(-c2ccc(OCc3ccccc3)cc2O)n1	TDP1 cell noCPT inconclusive, HT1080 IDH1KD tx inconclusive, DT40 TDP1 CPT inconclusive, HT1080-NT tox inconclusive, IL-1B inflam inh -103
Cc1ccccc1-c1n[nH]nc1C1=CC(=O)C[C@H](c2ccc(F)cc2)C1	TDP1 cell noCPT inconclusive, IL-1B inflam inh inconclusive (no result: ELG1 DNA repair)
O=C(C1CC1)N1CCN(c2nc3ccccc3s2)CC1	ELG1 DNA repair inconclusive
NC(=O)c1cc(NC(=O)c2ccc(NS(=O)(=O)c3cccs3)cc2)cc(C(N)=O)c1	none
NC(=S)N/N=C/c1ncc(C(F)(F)F)cc1Cl	TDP1 cell noCPT 0.52µM, HT1080 IDH1KD tx 5.2µM, DT40 TDP1 CPT 0.41µM, ELG1 DNA repair inconclusive, HT1080-NT tox 10µM, IL-1B inflam inh -103
O=C(CCl)N(O)c1ccc(C=Cc2ccccc2)cc1	TDP1 cell noCPT 0.21µM, DT40 TDP1 CPT 0.13µM, IL-1B inflam inh -77 (no result: ELG1 DNA repair)
Cc1cccn2cc(-c3ccc(S(=O)(=O)N4CCCCC4)cc3)nc12	TDP1 cell noCPT inconclusive, DT40 TDP1 CPT inconclusive
COc1ccc(S(=O)(=O)N2CCCCCC2)cc1C(=O)N(C)CCOc1ccc(Cl)cc1	TDP1 cell noCPT 20.6µM, DT40 TDP1 CPT 20.6µM, ELG1 DNA repair inconclusive, HT1080-NT tox inconclusive, IL-1B inflam inh inconclusive
O=C(CN1C2=NCCN2c2ccccc21)C12CC3CC(CC(C3)C1)C2	TDP1 cell noCPT 16µM, DT40 TDP1 CPT 21µM, HT1080-NT tox 21µM, IL-1B inflam inh inconclusive
CN(C)S(=O)(=O)c1ccc(Cl)c(NC(=O)COC(=O)/C=C/c2ccco2)c1	none
CCCCn1c(N)c(N(CCOC)C(=O)CSc2nnc(-c3ccco3)n2CC)c(=O)[nH]c1=O	none

From PubChem
